According to PubChem BioAssay (Tox21):
Values joined by “and” are separate entries in the source; they are usually repeats but may differ in a detail not shown here. Equal values may be shown once. Records with an inconclusive call do not appear. Entries that show only a call come without a potency. Active and inactive are the calls of the source. Unless noted, calls follow the shape of the dose curve; as a rule, active = well fitted curve in the direction sought with a large enough effect in the repeat runs; inconclusive = weak or mixed curves; inactive = no such curve, though single readings can be large; an effect the other way counts as inactive or inconclusive.

Columns and labels:
[1] = qHTS assay for small molecules that induce genotoxicity in human embryonic kidney cells expressing luciferase-tagged ATAD5 (AID 651632); also: nearly all actives have a fitted effect of over 15% in size; also: potency is read from the fitted curve at half-maximal effect
Summary of the method: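 Cells were seeded at 2,000 per well, dosed with compound, and incubated 16 hr at 37C in 5% CO2. Luciferase activity was then quantified after a 30 min room-temperature incubation with Amplite.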

[2] = qHTS assay for small molecules that induce genotoxicity in human embryonic kidney cells expressing luciferase-tagged ATAD5 - cell viability (AID 651634; calls by dose curve; also: nearly all actives have a fitted effect of over 25% in size)
Summary of the method: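 Cells (HEK293T, luciferase-tagged ATAD5) are seeded at 2,000 per well, dosed with compound or DMSO vehicle, and incubated 15.5 hr at 37C and 5% CO2. CellTiter-Fluor is added for 30 min before fluorescence is measured.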

[3] = qHTS assay for small molecule disruptors of the mitochondrial membrane potential - cell viability (AID 720634; calls by dose curve;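 also: human HepG2 liver cancer cells; series mostly up to about 83 µM; nearly all actives have a fitted effect of over 20% in size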)
Summary of the method: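 Cytotoxicity was measured by ATP quantitation in HepG2 wells that had first been treated with compound for 1 hr and stained with m-MPI dye; CellTiter-Glo incubation was 30 min at room temperature.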

[4] = qHTS assay for small molecule disruptors of the mitochondrial membrane potential (AID 720635); also: potency is read from the fitted curve at half-maximal effect
Summary of the method: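 HepG2 cells (2,000/well) attached overnight at 37C, then took compound for 1 hr at 37C, 5% CO2. Mito-MPS dye was added for 30 min; fluorescence was read at 490/535 nm (monomers) and 540/590 nm (aggregates).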

[5] = qHTS assay to test for compound auto fluorescence at 535 nm (green) in HepG2 cells (AID 720675)
[6] = qHTS assay to test for compound auto fluorescence at 460 nm (blue) in HEK293 cells (AID 720678)
Summary of the method: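 HEK293 cells (2,000 per well, medium with 10% dialyzed FBS) attached for 4-5 hr at 37C, then received compound and stood overnight at 37C, 5% CO2. Blue fluorescence was read at Ex/Em 405/460 nm and expressed relative to triamterene.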

[7] = qHTS assay to test for compound auto fluorescence at 590 nm (red) in HEK293 cells (AID 720679)
Summary of the method: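 HEK293 cells (2,000/well, medium with 10% dialyzed FBS) attached for 4-5 hr at 37C, received 23 nL compound and were incubated overnight at 37C, 5% CO2. Red fluorescence was then read at 540/590nm Ex/Em, referenced to Rose Bengal sodium.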

[8] = qHTS assay to test for compound auto fluorescence at 535 nm (green) in HEK293 cells (AID 720680)
[9] = qHTS assay to test for compound auto fluorescence at 460 nm (blue) in HEK293 cell free culture (AID 720681)
Summary of the method: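 Test compounds were pinned into cell-free culture medium (DMEM with 10% FBS) and fluorescence was read directly at Ex/Em 405/460 nm. Signals were expressed as fluorescence equivalents of triamterene, with DMSO vehicle as control.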

[10] = qHTS assay to test for compound auto fluorescence at 535 nm (green) in HEK293 cell free culture (AID 720682)
Summary of the method: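 Cell-free medium (DMEM, 10% FBS) receives compound or DMSO by pintool. Plate read directly at Ex 485/Em 535 nm. Signal converted to fluorescein equivalency.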

[11] = qHTS assay to test for compound auto fluorescence at 590 nm (red) in HEK293 cell free culture (AID 720683)
Summary of the method: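 Tox21 10K library compounds were pinned into cell-free DMEM with 10% FBS and fluorescence was read at excitation 540 nm. Activity is expressed as Rose Bengal sodium equivalency.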

[12] = qHTS assay to test for compound auto fluorescence at 590 nm (red) in HepG2 cell free culture (AID 720684)
Summary of the method: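 Readout: intrinsic compound fluorescence at 590 nm emission after 540 nm excitation, scaled to Rose Bengal sodium. Matrix was cell-free MEM with 10% FBS; DMSO vehicle wells served as control.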

[13] = qHTS assay to test for compound auto fluorescence at 460 nm (blue) in HepG2 cell free culture (AID 720685)
Summary of the method: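 Cell-free plates of MEM plus 10% FBS received 23 nL compound or DMSO vehicle; blue-channel (405/460 nm) intensity scored against triamterene as reference fluorophore.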

[14] = qHTS assay to test for compound auto fluorescence at 535 nm (green) in HepG2 cell free culture (AID 720686)
[15] = qHTS assay to test for compound auto fluorescence at 460 nm (blue) in HepG2 cells (AID 720687)
Summary of the method: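 Cells (2,000/well in MEM with 10% FBS) attached overnight at 37 C, then were exposed to compound or DMSO for 1 hr at 37 C, 5% CO2. Fluorescence read at Ex/Em 405/460 nm, expressed as triamterene-equivalent signal.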

[16] = target: Glucocorticoid receptor (Homo sapiens) (UniProt P04150); assay: qHTS assay to identify small molecule agonists of the glucocorticoid receptor (GR) signaling pathway (AID 720691; active = well fitted activation curve with a large enough effect in the signal ratio in the repeat runs, not every such curve was filed as active; the % refers to the signal ratio; also: potency is read from the fitted curve at half-maximal effect)
Summary of the method: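 Steps: seed GR-bla HeLa cells, incubate 4 h at 37 C/5% CO2; pin-transfer DMSO-dissolved compounds; incubate 18 h at 37 C; add LiveBLAzer B/G FRET substrate; after 2 h at room temperature, measure fluorescence.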

[17] = qHTS assay to test for compound auto fluorescence at 590 nm (red) in HepG2 cells (AID 720674)
Summary of the method: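 Compound auto-fluorescence is scored relative to Rose Bengal sodium, measured at 540/590 nm in live HepG2 cultures after 1 hr compound contact (37 C, 5% CO2).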

[18] = target: Glucocorticoid receptor (Homo sapiens) (UniProt P04150); assay: qHTS assay to identify small molecule antagonists of the glucocorticoid receptor (GR) signaling pathway (AID 720692; active = well fitted inhibition curve with a large enough effect in the signal ratio in the repeat runs, not every such curve was filed as active; the % refers to the signal ratio; also: potency is read from the fitted curve at half-maximal effect)
Summary of the method: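 Antagonism was scored as loss of dexamethasone-driven (5 nM final) reporter signal in HeLa cells bearing a glucocorticoid response element–beta-lactamase construct, after 18 h compound exposure at 37 C and 2 h FRET substrate loading.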

[19] = qHTS assay for small molecule agonists of the p53 signaling pathway - cell viability (AID 651633; calls by dose curve;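 also: p53RE-bla HCT reporter cells with a stable beta-lactamase p53 reporter; series mostly up to about 83 µM; nearly all actives have a fitted effect of over 30% in size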)
Summary of the method: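 p53RE-bla cells, seeded at 4,000 per well and rested 5 h at 37 C/5% CO2, received compounds in DMSO for 16 h at 37 C. CellTiter-Glo was then added, and luminescence was read after 30 min at room temperature to gauge cytotoxicity.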

Sequence of Glucocorticoid receptor (Homo sapiens) (P04150 whole entry, looked up): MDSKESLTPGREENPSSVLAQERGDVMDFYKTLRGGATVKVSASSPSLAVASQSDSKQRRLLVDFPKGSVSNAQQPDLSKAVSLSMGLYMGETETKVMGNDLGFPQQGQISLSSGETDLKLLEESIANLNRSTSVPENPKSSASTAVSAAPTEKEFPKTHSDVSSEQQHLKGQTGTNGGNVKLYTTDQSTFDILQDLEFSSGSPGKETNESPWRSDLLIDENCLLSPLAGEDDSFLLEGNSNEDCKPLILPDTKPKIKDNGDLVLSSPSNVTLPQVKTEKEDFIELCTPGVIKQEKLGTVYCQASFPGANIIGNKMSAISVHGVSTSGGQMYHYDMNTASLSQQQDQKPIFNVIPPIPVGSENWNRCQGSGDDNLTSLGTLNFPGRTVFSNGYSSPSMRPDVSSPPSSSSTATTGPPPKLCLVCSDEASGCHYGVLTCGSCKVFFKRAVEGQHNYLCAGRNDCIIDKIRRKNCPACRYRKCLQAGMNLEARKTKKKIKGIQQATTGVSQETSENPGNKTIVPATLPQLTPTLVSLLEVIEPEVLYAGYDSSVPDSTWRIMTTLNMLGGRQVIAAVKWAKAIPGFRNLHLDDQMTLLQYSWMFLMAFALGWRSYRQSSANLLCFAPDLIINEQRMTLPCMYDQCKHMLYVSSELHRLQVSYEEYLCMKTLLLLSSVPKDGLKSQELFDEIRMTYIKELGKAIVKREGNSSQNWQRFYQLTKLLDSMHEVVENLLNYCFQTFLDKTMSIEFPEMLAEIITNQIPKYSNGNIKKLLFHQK

SMILES	Potency [1]	Potency [2]	Potency [3]	Potency [4]	outcome [5]	outcome [6]	outcome [7]	outcome [8]	outcome [9]	outcome [10]	outcome [11]	outcome [12]	outcome [13]	outcome [14]	outcome [15]	Potency [16]	outcome [17]	Potency [18]	outcome [19]
N=C(N)c1ccc(OCCCOc2ccc(C(=N)N)cc2)cc1	inactive	inactive	inactive	inactive	inactive	inactive	inactive	inactive	inactive	inactive	inactive	inactive	inactive	inactive	inactive	inactive	–	–	–
O=Cc1cccc([N+](=O)[O-])c1	inactive	inactive	inactive	–	inactive	inactive	inactive	inactive	–	inactive	inactive	inactive	inactive	inactive	inactive	inactive	inactive	inactive	–
C[C@H](NC(CCc1ccccc1)C(=O)O)C(=O)N1CCC[C@H]1C(=O)O (stereo partly specified)	inactive	–	inactive	inactive	inactive	inactive	inactive	inactive	inactive	inactive	inactive	inactive	–	inactive	inactive	inactive	inactive	inactive	–
O=[N+]([O-])c1ccc(F)cc1F	inactive	–	inactive	inactive	inactive	inactive	inactive	inactive	–	inactive	inactive	inactive	inactive	inactive	inactive	–	–	–	inactive
OCCCC1CCCCC1	inactive	inactive	inactive	inactive	inactive	inactive	inactive	inactive	–	inactive	inactive	inactive	–	inactive	inactive	–	inactive	–	–
O=c1cc(-c2ccccc2)oc2ccccc12	17.2 µM (active) and 19.3 µM (active)	–	–	48.6 µM (active) and 15.4 µM (active)	inactive	inactive	inactive	inactive	inactive	inactive	inactive	inactive	inactive	inactive	inactive	–	inactive	27.5 µM (active) and 14.3 µM (active)	–
CCCC(=O)O[C@]1(C(=O)CO)CC[C@H]2[C@@H]3CCC4=CC(=O)CC[C@]4(C)[C@H]3[C@@H](O)C[C@@]21C	–	inactive	inactive	–	inactive	inactive	inactive	inactive	inactive	inactive	inactive	inactive	inactive	inactive	inactive	213 nM (active)	inactive	–	–
CC(=O)N(CC(O)CO)c1c(I)c(C(=O)NCCO)c(I)c(C(=O)NCC(O)CO)c1I (stereo unspecified)	inactive	inactive	inactive	inactive	inactive	inactive	inactive	inactive	inactive	inactive	inactive	inactive	inactive	inactive	inactive	–	inactive	–	–
CCCCCSCCCCC	inactive	inactive	inactive	inactive	inactive	inactive	inactive	inactive	–	inactive	inactive	inactive	–	inactive	inactive	–	inactive	–	–
